# High-throughput results from PubChem.
# Sampled rows, rich in hits. Any-hit rate of the full collection: about 11%.
# USP28 inh – human USP28 deubiquitinase inhibition | Q96RU2 | purified USP28, Ub-rhodamine cleavage fluorescence, 30 min | inhibition, % at 25 µM | actives 3% (n = 47,000)
# USP17 block – inhibitors of human USP17 deubiquitinase; A8MUK1; purified USP17, Ub-rhodamine cleavage fluorescence, 3 h; inhibition, % at 50 µM; actives 6.5% (n = 47,000); AID 1645855
# Target sequence (A8MUK1 whole entry, looked up): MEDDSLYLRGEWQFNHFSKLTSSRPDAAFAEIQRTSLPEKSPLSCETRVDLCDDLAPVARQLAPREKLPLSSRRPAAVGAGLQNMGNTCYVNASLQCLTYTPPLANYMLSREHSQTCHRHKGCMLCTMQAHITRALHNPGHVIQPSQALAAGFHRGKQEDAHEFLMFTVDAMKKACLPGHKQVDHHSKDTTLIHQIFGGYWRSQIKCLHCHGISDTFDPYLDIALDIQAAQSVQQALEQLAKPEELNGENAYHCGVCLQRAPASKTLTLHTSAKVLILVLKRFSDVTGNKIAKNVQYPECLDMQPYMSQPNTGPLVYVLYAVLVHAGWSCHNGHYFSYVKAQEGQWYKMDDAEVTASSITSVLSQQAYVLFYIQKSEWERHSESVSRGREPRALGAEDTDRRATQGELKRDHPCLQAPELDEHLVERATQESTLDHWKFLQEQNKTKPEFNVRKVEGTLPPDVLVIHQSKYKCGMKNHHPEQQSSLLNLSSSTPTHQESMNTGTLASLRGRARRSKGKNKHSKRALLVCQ
# USP30 block – inhibitors of human USP30 deubiquitinase | Q70CQ3 | purified USP30, Ub-rhodamine cleavage fluorescence | inhibition, % at 25 µM | actives 5.3% (n = 47,000) | AID 1645860
# An asterisk follows results filed as active; i = inactive; nt = no result given. Cut-off read from the data, not from the text of the source: active = inhibition above about 30%; inactive = the rest.
SMILES,USP28 inh,USP17 block,USP30 block
CC(C)NC(=O)c1cc(-c2csc(-c3cnccn3)n2)n2ccccc12,-50,-47,-157
Cc1ccc(-c2cc(NC(=O)C(C)C)c(=O)n(CC(=O)Nc3cccc(F)c3)n2)cc1,-7,-1,-13
COC1/C=C/OC2(C)Oc3c(C)c(O)c4c(c3C2=O)C(=O)C=C(NC(=O)/C(C)=C\C=C\C(C)C(O)C(C)C(O)C(C)C(OC(C)=O)C1C)C4=O (stereo unspecified),9,64*,-61
O=C(Nc1ccc(-n2ccc(C(F)(F)F)n2)cc1)Nc1ccc2c(c1)CCO2,41*,12,32*
CCc1nc(SCc2cccc(F)c2)c2oc3ccccc3c2n1,20,53*,47*
Cc1cc(OCC(=O)NCCc2nc3ccccc3[nH]2)ccc1Cl,-4,-3,10
COc1ccc(-c2nc3ccccn3c2NCCc2ccccc2)cc1,12,15,-7
O=S(=O)(Cc1nnc(-c2ccccc2C(F)(F)F)o1)c1ccc(Cl)cc1,-11,68*,-2
O=C(Nc1cnc(N2CCCCCC2)nc1)c1cccc(F)c1,24,-22,1
COCCNc1nc2c(-c3cccc(C(F)(F)F)c3)nnn2c2ccccc12,11,13,32*
Cc1nc(-c2cccc(NC(=O)c3ccc(C#N)cc3)c2)no1,nt,17,nt
Cc1ccc(S(=O)(=O)n2ccn(C(=O)c3ccccc3Cl)c2=O)cc1,-3,3,-3
Cc1ccc(-c2ncc(C(=O)N3CCN(c4ccccc4C)CC3)c(-c3ccncc3)n2)cc1,13,15,27
Clc1cccc(COc2ccc(-n3cnnn3)cc2)c1,49*,12,18
CC(=O)c1c(C)[nH]c(C(=O)N2CCCC2c2ccc3c(c2)OCCCO3)c1C (stereo unspecified),-135,-143,-490
c1ccc(-c2cc(CSc3nc4ccccc4[nH]3)no2)cc1,4,33*,-33
CCCCNc1ncnc2c1sc1nc(CCCC)c3c(c12)CC(C)(C)OC3,-4,45*,14
Cc1nnc(C(=O)Nc2ccc(C(=O)NC(C)c3ccccc3)cc2)s1 (stereo unspecified),7,4,24
Cc1ccc(NC(=O)c2cc(CN3CCCC3)on2)cc1C,5,nt,-24
CCn1c(=O)c2ccccc2n(Cc2nc(-c3cccc(OC)c3)no2)c1=O,-3,5,-39
COc1ccc(-c2cc(C)nc(SCC(=O)N3CCN(c4ccccn4)CC3)n2)cc1,13,20,20
Cc1[nH]n2c(=O)cc(Cc3ccccc3)nc2c1-c1ccccc1,-12,-9,14
COc1cc(C2CC(=O)Nc3nc(-c4ccccc4)[nH]c(=O)c32)cc(OC)c1O (stereo unspecified),65*,82*,66*
O=C1CC(c2nc(-c3ccccc3F)no2)CN1c1ccc(F)cc1 (stereo unspecified),18,0,14
O=S(=O)(Nc1ccc(-c2nnc(-c3ccccc3)o2)cc1)c1ccccc1F,11,28,19
SMILES,USP28 inh,USP17 block,USP30 block
CN(C(=O)CC(C#N)(CC(=O)N(C)c1ccccc1)C(=O)Nc1ccc(F)cc1)c1ccccc1,-4,-24,-2
CCCCOc1cccc(C(=O)Nc2cccc3cccnc23)c1,9,12,6
CCOC(=O)c1ccc(NC(=O)C(CC(=O)O)NCc2ccco2)cc1 (stereo unspecified),1,6,2
Cc1cc(C)cc(NC(=O)C2C3C=CC4(O3)C2C(=O)N(Cc2ccc3c(c2)OCO3)C4C(=O)NC2CCCCC2)c1 (stereo unspecified),-6,-12,-34
O=C1C/C(=C\c2cccc(Br)c2)Cc2ccccc21,34*,14,21
O=C(c1ccc2c(c1)OCO2)[C@@H]1[C@H](C(=O)OC(c2ccccc2)c2ccccc2)N2c3ccccc3C=CC2[C@@]12C(=O)Nc1ccccc12 (stereo partly specified),-123,-41,-488
O=C(Cn1cccc(S(=O)(=O)N2CCCCCC2)c1=O)Nc1ccccc1,-14,-19,-23
Cc1cc(-c2cnc(N3CCC(O)CC3)nc2C(C)(C)C)on1,2,-4,5
Cc1ccc(NC(=O)CSc2ccccc2C(=O)Nc2ccc3c(c2)NC(=O)C(C)O3)cc1 (stereo unspecified),-1,13,-36
CC(C)c1ccc(NC(=O)C2C3C=CC4(O3)C2C(=O)N(CCCN(C)Cc2ccccc2)C4C(=O)NC2CCCCC2)cc1 (stereo unspecified),6,-13,1
Cc1sc(NC(=O)COc2ccccc2C#N)nc1-c1ccc(F)cc1,2,0,6
O=C(c1cscn1)N1CCC2(CC1)CC1(CO2)Nc2ccccc2-n2cccc21 (stereo unspecified),-5,71*,-68
O=C(Nc1c(C(=O)N2CCOCC2)oc2ccccc12)c1cccc(F)c1,-21,-9,7
COc1cccc2cc(C(=O)Nc3nc(-c4ccncc4)cs3)oc12,15,31*,31*
